The text below walks through data of paper PMC7862700, “An all-to-all approach to the identification of sequence-specific readers for epigenetic DNA modifications on cytosine”.

Common to all, as to assay: DAPPL (digital affinity profiling via proximity ligation, sequencing); 10 mM Tris-HCl pH 7.5, 50 mM NaCl, 1 mM DTT, 4% glycerol, room temperature, 30 min; GST-TFs on glutathione beads, 16-mer random dsDNA library, 0.1% formaldehyde crosslink after washing; high values mean tight binding
For one assay, the target named is T1, FEV (Homo sapiens, UniProt Q99581 1-238).
T1 sequence: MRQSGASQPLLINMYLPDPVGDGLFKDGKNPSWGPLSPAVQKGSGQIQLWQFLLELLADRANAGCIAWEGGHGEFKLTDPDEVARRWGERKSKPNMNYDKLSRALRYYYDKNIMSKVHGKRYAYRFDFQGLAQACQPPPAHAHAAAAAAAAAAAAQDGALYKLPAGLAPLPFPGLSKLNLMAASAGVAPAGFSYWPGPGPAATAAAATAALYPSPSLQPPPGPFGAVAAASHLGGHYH
Particulars: protein: recombinant; tags: N-terminal GST; dsDNA, one strand shown. In short, it runs like this: (§1)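 Binding signal is given per hexamer as its read frequency for a factor divided by its frequency in the tag-only sample. GST-fused human transcription factors were expressed in yeast, captured on glutathione beads, barcoded with DNA and pooled with that sample, then incubated with 200 nmole of a 16-mer random double-stranded DNA library in Tris/NaCl/DTT/glycerol buffer for 30 min at room temperature. The pools were then washed, crosslinked, proximity-ligated, amplified by PCR and sequenced on an Illumina NextSeq500.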

The next assay deals with ETV5 (Homo sapiens, UniProt P41161 1-510). Particulars: protein: recombinant; tags: N-terminal GST; dsDNA, one strand shown. Put shortly:
as §1

A further assay has as its target HSF1 (Homo sapiens, UniProt Q00613 1-529). To be noted: protein: recombinant; tags: N-terminal GST; chain copies: 3; dsDNA, one strand shown. In short, it runs like this:
as §1

Another assay concerns the target T2, SPIC (Homo sapiens, UniProt Q8N5J4 1-248).
T2 sequence: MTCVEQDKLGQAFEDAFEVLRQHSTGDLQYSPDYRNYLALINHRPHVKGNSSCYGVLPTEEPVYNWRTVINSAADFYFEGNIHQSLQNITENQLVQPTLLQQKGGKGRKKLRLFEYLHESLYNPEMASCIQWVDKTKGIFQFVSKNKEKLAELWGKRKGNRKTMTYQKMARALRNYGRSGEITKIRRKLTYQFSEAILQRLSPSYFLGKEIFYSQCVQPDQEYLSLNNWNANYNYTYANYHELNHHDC
Particulars: protein: recombinant; tags: N-terminal GST; dsDNA, one strand shown. Put shortly: as §1

Another assay deals with ELF4 (Homo sapiens, UniProt Q99607 1-663). To be noted: protein: recombinant; tags: N-terminal GST; dsDNA, one strand shown. In short, it runs like this:
as §1

The target of the next assay is T3, ELK4 (Homo sapiens, UniProt P28324-2 1-405).
T3 sequence: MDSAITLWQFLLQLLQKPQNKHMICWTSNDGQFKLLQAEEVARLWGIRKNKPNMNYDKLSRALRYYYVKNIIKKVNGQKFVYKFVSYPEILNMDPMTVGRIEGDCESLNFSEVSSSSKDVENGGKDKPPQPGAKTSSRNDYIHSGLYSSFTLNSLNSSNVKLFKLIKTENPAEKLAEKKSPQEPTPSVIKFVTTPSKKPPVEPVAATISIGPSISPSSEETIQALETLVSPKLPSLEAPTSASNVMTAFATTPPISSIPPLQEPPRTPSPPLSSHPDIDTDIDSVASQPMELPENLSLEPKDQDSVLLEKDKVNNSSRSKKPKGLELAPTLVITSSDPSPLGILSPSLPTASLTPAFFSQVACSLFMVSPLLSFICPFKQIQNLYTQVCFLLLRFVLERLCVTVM
Particulars: protein: recombinant; tags: N-terminal GST; dsDNA, one strand shown. In short, it runs like this: as §1

The target of a further assay is T4, ETV2 (Homo sapiens, UniProt O00321 1-342).
T4 sequence: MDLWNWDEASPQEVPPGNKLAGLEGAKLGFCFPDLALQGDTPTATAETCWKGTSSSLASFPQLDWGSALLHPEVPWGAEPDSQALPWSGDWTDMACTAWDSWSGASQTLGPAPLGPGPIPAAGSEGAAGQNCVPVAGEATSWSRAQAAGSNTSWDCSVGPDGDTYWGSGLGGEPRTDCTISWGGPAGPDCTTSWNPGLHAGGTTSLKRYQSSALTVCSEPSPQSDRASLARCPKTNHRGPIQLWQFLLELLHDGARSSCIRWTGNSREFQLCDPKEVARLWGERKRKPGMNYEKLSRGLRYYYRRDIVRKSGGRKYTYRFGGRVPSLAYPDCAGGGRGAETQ
Particulars: protein: recombinant; tags: N-terminal GST; dsDNA, one strand shown. In short, it runs like this:
as §1

Another assay deals with T5, ELF3 (Homo sapiens, UniProt P78545 1-371).
T5 sequence: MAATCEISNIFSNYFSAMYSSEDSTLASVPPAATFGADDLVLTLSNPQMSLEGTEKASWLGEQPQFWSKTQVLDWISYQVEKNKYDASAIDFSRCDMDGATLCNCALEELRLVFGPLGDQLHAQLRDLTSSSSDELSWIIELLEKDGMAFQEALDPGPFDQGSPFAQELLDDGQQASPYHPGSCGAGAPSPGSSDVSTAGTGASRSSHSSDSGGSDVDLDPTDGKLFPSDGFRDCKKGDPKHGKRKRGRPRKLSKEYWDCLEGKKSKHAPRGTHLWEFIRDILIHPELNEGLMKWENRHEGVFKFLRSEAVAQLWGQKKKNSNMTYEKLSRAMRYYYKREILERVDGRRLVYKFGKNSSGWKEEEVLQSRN
Particulars: protein: recombinant; tags: N-terminal GST; dsDNA, one strand shown. In short, it runs like this: as §1

The target of another assay is CRX (Homo sapiens, UniProt O43186 1-299). Particulars: protein: recombinant; tags: N-terminal GST; dsDNA, one strand shown. In short, it runs like this: as §1
In another assay the target is ETV1 (Homo sapiens, UniProt P50549 1-477). Particulars: protein: recombinant; tags: N-terminal GST; dsDNA, one strand shown. Put shortly: as §1
Another assay addresses T6, ERF (Homo sapiens, UniProt P50548 1-548).
T6 sequence: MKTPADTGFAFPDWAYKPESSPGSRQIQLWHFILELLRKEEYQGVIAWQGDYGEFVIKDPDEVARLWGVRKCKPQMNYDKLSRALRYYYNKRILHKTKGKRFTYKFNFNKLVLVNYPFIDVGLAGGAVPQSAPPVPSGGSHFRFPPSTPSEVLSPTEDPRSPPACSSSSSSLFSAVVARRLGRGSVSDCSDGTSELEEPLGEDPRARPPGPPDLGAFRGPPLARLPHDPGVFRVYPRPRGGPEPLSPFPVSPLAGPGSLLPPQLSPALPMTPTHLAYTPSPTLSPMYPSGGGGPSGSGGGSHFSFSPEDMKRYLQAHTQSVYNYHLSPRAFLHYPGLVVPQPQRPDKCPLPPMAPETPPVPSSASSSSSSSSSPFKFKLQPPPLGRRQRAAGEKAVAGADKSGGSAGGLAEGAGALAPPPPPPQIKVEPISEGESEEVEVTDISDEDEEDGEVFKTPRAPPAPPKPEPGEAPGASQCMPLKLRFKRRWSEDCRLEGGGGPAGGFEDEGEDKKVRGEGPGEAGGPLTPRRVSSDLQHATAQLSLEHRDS
Particulars: protein: recombinant; tags: N-terminal GST; dsDNA, one strand shown. In short, it runs like this:
as §1

Another assay addresses T7, ETV3L (Homo sapiens, UniProt Q6ZN32 1-361).
T7 sequence: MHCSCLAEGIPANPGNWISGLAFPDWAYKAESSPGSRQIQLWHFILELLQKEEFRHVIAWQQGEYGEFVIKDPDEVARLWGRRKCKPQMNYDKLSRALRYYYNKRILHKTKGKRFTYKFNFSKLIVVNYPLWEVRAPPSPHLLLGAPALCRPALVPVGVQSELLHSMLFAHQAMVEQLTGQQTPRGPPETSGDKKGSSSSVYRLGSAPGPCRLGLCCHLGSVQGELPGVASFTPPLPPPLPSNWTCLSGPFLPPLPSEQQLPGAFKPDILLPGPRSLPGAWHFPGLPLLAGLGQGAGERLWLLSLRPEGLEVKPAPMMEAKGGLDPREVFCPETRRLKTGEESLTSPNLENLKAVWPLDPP
Particulars: protein: recombinant; tags: N-terminal GST; dsDNA, one strand shown. In short, it runs like this: as §1

In another assay the target is T8, ETS2 (Homo sapiens, UniProt P15036 1-469).
T8 sequence: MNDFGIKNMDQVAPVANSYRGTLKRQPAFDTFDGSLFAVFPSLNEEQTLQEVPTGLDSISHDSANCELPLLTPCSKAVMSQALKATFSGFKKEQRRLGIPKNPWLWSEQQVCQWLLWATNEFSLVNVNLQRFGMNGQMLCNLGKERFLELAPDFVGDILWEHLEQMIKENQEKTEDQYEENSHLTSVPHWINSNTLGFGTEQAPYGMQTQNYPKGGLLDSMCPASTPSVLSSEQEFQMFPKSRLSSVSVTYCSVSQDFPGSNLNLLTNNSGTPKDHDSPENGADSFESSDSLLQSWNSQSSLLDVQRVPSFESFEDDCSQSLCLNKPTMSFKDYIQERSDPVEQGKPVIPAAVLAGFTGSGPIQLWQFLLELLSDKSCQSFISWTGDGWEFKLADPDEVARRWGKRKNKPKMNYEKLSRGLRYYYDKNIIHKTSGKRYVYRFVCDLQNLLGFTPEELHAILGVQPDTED
To be noted: protein: recombinant; tags: N-terminal GST; dsDNA, one strand shown. Put shortly:
as §1

The next assay addresses T9, SPDEF (Homo sapiens, UniProt O95238 1-335).
T9 sequence: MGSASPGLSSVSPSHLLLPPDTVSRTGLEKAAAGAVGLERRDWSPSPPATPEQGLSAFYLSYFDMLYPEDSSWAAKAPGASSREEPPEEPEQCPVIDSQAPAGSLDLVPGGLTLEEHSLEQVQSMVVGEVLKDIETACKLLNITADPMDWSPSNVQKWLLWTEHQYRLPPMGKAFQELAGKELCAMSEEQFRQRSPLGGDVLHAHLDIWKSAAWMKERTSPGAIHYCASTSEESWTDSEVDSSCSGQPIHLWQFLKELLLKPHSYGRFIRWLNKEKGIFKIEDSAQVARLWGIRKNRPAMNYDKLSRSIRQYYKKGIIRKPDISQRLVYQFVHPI
To be noted: protein: recombinant; tags: N-terminal GST; dsDNA, one strand shown. Put shortly:
as §1

The target in the next assay is T10, ETV7 (Homo sapiens, UniProt Q9Y603 1-341).
T10 sequence: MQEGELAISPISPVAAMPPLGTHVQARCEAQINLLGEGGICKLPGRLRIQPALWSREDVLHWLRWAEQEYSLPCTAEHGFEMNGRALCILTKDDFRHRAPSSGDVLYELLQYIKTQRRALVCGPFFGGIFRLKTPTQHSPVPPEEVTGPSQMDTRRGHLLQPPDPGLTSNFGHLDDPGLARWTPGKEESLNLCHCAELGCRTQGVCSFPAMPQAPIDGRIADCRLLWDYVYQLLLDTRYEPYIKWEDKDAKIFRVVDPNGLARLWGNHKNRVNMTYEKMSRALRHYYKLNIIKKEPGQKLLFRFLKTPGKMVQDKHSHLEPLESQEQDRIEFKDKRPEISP
To be noted: protein: recombinant; tags: N-terminal GST; dsDNA, one strand shown. Put shortly:
as §1

The next assay concerns the target T11, ELF5 (Homo sapiens, UniProt Q9UKW6-2 1-255).
T11 sequence: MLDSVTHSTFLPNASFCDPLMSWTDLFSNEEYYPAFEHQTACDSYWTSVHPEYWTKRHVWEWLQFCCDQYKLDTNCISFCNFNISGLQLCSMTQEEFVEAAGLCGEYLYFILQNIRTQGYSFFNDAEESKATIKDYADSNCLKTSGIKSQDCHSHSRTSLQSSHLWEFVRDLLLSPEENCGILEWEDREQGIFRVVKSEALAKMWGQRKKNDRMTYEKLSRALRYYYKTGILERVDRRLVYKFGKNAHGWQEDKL
Particulars: protein: recombinant; tags: N-terminal GST; dsDNA, one strand shown. Put shortly: as §1

In a further assay the target is T12, ETV3 (Homo sapiens, UniProt P41162-2 1-143).
T12 sequence: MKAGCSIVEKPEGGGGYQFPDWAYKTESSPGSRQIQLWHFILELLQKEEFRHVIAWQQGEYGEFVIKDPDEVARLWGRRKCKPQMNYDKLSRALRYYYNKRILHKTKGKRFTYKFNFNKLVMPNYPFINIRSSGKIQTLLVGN
Particulars: protein: recombinant; tags: N-terminal GST; dsDNA, one strand shown. Put shortly: as §1

For a further assay, the target named is ETV6 (Homo sapiens, UniProt P41212 1-452). Particulars: protein: recombinant; tags: N-terminal GST; dsDNA, one strand shown. In short, it runs like this:
as §1

Sequence of ELF4 (Q99607 whole entry): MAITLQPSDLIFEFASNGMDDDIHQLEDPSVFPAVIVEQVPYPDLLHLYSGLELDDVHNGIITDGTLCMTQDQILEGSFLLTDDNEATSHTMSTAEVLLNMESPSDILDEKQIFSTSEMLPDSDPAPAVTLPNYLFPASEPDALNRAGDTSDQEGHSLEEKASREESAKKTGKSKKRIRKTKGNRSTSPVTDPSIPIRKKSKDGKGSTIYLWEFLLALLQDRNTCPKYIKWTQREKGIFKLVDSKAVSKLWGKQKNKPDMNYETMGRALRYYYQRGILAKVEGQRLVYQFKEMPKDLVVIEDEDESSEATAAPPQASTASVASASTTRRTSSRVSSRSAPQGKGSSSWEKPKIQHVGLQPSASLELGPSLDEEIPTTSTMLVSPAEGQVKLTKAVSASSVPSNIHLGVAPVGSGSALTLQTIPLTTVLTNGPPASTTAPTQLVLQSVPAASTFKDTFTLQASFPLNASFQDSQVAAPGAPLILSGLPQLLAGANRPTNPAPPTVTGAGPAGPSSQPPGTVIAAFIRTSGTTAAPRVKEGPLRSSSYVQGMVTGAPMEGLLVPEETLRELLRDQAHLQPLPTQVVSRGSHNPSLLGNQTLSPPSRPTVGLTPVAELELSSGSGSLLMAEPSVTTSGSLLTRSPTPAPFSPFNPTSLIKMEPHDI
Sequence of HSF1 (Q00613 whole entry): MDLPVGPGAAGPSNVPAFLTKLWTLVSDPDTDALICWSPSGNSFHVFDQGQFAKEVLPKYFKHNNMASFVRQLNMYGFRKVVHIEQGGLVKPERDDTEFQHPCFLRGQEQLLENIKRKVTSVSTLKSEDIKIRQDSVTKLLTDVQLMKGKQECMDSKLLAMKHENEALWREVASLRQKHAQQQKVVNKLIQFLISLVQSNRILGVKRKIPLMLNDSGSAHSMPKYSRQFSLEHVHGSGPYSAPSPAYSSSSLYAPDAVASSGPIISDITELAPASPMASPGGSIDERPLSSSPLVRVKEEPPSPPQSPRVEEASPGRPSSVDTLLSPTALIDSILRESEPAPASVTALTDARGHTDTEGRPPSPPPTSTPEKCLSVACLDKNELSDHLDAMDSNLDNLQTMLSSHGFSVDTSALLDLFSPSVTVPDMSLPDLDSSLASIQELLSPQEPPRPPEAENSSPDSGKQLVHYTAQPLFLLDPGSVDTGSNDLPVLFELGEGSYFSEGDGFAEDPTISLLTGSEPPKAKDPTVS
Sequence of ETV1 (P50549 whole entry): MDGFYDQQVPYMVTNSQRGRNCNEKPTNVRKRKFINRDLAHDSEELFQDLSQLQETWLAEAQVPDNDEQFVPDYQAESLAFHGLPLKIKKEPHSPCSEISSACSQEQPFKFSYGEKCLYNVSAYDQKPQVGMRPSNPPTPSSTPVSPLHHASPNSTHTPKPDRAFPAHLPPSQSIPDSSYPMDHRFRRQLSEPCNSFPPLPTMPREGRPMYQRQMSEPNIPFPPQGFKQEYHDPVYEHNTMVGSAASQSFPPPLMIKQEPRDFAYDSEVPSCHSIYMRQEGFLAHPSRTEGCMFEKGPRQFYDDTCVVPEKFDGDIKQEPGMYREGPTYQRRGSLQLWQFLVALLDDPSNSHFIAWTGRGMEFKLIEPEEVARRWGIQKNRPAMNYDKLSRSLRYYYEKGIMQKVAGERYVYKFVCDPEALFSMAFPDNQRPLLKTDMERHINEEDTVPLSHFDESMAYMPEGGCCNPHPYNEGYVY
Sequence of ETV5 (P41161 whole entry): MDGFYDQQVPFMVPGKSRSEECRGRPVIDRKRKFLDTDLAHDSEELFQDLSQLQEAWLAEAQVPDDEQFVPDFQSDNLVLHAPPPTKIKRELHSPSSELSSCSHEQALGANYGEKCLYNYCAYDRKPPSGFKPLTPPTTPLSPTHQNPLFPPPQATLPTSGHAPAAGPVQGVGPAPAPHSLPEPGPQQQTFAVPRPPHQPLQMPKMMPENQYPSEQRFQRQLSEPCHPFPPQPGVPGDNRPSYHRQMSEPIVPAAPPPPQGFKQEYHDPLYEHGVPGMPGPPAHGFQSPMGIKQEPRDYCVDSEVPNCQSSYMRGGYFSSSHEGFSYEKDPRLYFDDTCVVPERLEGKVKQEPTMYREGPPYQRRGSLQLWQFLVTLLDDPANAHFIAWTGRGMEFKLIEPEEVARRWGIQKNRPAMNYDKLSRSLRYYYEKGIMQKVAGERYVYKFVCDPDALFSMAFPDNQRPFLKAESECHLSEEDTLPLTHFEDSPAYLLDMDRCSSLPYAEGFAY
Sequence of ETV6 (P41212 whole entry): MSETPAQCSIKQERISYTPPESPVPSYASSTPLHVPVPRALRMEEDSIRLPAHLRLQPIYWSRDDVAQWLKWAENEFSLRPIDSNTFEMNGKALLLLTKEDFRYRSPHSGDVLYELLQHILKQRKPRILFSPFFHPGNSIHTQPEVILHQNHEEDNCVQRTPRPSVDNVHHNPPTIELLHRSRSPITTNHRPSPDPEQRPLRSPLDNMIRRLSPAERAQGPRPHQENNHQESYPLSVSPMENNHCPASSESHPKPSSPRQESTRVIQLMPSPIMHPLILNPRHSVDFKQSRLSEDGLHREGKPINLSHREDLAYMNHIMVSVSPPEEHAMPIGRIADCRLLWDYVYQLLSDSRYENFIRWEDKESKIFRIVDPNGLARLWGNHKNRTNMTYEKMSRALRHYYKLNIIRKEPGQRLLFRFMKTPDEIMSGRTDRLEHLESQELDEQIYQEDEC
Sequence of CRX (O43186 whole entry): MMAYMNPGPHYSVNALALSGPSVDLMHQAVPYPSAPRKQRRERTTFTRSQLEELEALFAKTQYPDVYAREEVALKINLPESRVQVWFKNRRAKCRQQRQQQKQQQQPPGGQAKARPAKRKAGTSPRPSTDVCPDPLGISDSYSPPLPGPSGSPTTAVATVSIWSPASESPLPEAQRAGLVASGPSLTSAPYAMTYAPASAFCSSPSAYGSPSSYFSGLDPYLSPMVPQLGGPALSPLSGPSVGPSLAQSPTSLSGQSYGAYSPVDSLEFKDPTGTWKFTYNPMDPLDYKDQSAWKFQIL

Take GACTCC: the binding signal with FEV is 1.32 fold enrichment (6-mer frequency, TF over GST control); with ETV5, 1.27 fold enrichment (6-mer frequency, TF over GST control); with HSF1, 1.05 fold enrichment (6-mer frequency, TF over GST control); with SPIC, 1.34 fold enrichment (6-mer frequency, TF over GST control); in the assay with ELF4 it was 1.43 fold enrichment (6-mer frequency, TF over GST control); with ELK4, 1.12 fold enrichment (6-mer frequency, TF over GST control). The binding signal with ETV2 is 1.26 fold enrichment (6-mer frequency, TF over GST control); with ELF3 it was 1.25 fold enrichment (6-mer frequency, TF over GST control); in the assay with CRX, 1.02 fold enrichment (6-mer frequency, TF over GST control); with ETV1, 1.29 fold enrichment (6-mer frequency, TF over GST control); in the assay with ERF, 1.32 fold enrichment (6-mer frequency, TF over GST control); with ETV3L, 1.27 fold enrichment (6-mer frequency, TF over GST control). The binding signal with ETS2 was 1.29 fold enrichment (6-mer frequency, TF over GST control); with SPDEF, 1.41 fold enrichment (6-mer frequency, TF over GST control); in the assay with ETV7 it was 1.23 fold enrichment (6-mer frequency, TF over GST control); with ELF5 it was 1.16 fold enrichment (6-mer frequency, TF over GST control); with ETV3, 1.35 fold enrichment (6-mer frequency, TF over GST control); in the assay with ETV6 it was 1.18 fold enrichment (6-mer frequency, TF over GST control).
